Laboratory results reported in PubChem BioAssay (Tox21).
Values joined by “and” are separate entries in the source; they are usually repeats but may differ in a detail not shown here. Equal entries are not always repeated. Inconclusive results are not listed. Some compounds were tested as several samples or in several runs, with calls that do not always agree. Active and inactive are the calls of the source. Calls come from the whole dose curve; as a rule, active = well fitted cell-killing curve with a large enough effect in the repeat runs; inconclusive = weak or mixed curves, or effect the other way; inactive = flat fitted curve, though single readings scatter.

assay: qHTS assay to identify small molecule agonists of the androgen receptor (AR) signaling pathway in the presence of an antagonist - cell viability counter screen (AID 1259379); conditions: MDA-kb2 viability, CellTiter-Fluor, 16 h; series mostly up to 92.4 µM; activity change, negative = cytotoxicity: at the top concentration; note: nearly all actives have a fitted effect of over 25% in size
Excerpt: National Center for Advancing Translational Sciences [NCATS]
NIH Chemical Genomics Center [NCGC]
U.S. Environmental Protection Agency [EPA]
National Institutes of Environmental Health Sciences [NIEHS]
National Toxicology Program [NTP]
U.S. Food and Drug Administration [FDA]
Androgen receptor (AR) is an important member of nuclear receptor family. Its signaling plays a critical role in AR-dependent prostate cancer and other androgen related diseases. Considerable attention has been given in the past decades to develop methods to study and screen for the environmental chemicals that have the potential to interfere with metabolic homeostasis, reproduction, developmental and behavioral functions. Therefore AR binding assay for screening against androgen agonists and antagonists can be used to identify potential endocrine disruptors.
MDA-kb2 cells (from ATCC, deposited by Wilson et al.) are human breast carcinoma cells that were stably transfected with a luciferase reporter gene under control of the MMTV promoter that contains response elements for both androgen receptor (AR) and glucocorticoid receptor (GR). This particular screening for measuring luciferase reporter gene activity using MDA-kb2 cells against Tox21 10K library compounds is a confirmation study on agonist mode screening in the presence of AR-antagonist compound (Nilutamide) at 3.0uM final concentration. The cytotoxicity of the compounds was tested in parallel by measuring the cell viability using CellTiter-Fluor assay system (Promega, Madison, WI) in the same wells.
Tox21 Assay Protocol Summary:
MDA-kb2 cells (cells cultured without CO2) were dispensed at 3,000 cells/well in 4uL of culture medium into white wall/solid-bottom 1536-well plates (Corning Life Sciences, Corning, NY) using a Multidrop Combi (Thermo Fisher Scientific Inc., Waltham, MA) dispenser. The assay plates were incubated at 37C and 0% CO2 for 5hr. One uL of 3.0uM (final concentration) Nilutamide or assay buffer was added using two separate tips of Flying Reagent Dispenser (FRD, Aurora Discovery, San Diego, CA). Then 23nL of compounds dissolved in DMSO at 15 concentrations and positive controls were transferred to the assay plates using a Pintool station (Wako, San Diego, CA). The assay plates were incubated at 37C and 0% CO2 for 16 hr. After 15hr incubation at 37C, 1uL/well CellTiter-Fluor reagent (Promega Corporation) was added to each well of the assay plates using FRD. After 1hr incubation at 37C and 0% CO2, the fluorescence signal was measured using a ViewLux plate reader (PerkinElmer, Shelton, CT).
% is set by controls: 0 for no effect and ±100 for the full control effect; potency is the fitted concentration of half-maximal effect.

SMILES | activity change, negative = cytotoxicity | Potency
COc1ccc2c3c1O[C@H]1[C@H](O)CC[C@H]4[C@@H](C2)N(C)CC[C@@]341 | 1.29% (inactive) | 
C=CC(=O)[O][Sn]([CH2]CCC)([CH2]CCC)[CH2]CCC |  | 4.33 µM (active)
CCCCCCC[CH2][Sn]([Cl])([Cl])[CH2]CCCCCCC | -1.1% (inactive) | 
C=CCBr | 0.0842% (inactive) | 
CCCN | 3.66% (inactive) | 
CCC[CH2][Sn]([CH2]CCC)([CH2]CCC)[O][Sn]([CH2]CCC)([CH2]CCC)[CH2]CCC |  | 0.475 µM (active)
CCN(CC)CCN1C(=O)CN=C(c2ccccc2F)c2cc(Cl)ccc21 | -2.63% [at 42.5 µM] (inactive) | 
Nc1ccccc1-c1ccccc1 | 1.18% (inactive) | 
CO/N=C(\C(=O)OC)c1ccccc1CO/N=C(\C)c1cccc(C(F)(F)F)c1 |  | 12.2 µM (active)
COC(=O)/C=C(\C)OP(=O)(OC)OC | 1.23% (inactive) | 
CC(=O)[O-].CC(=O)[O-].[Co+2] | 1.37% (inactive) | 
CN(C)C(=S)SSC(=S)N(C)C |  | 60.3 µM (active) and 68.6 µM (active) and inactive
CO/N=C(/C1=NOCCO1)c1ccccc1Oc1ncnc(Oc2ccccc2Cl)c1F |  | 15.3 µM (active)
CC(C)N(C(=O)CCl)c1ccccc1 |  | 54.5 µM (active)
CCOP(=O)(OCC)Oc1nc(Cl)c(Cl)cc1Cl | -0.403% (inactive) | 
ClC1=C(Cl)[C@]2(Cl)[C@H]3[C@H]([C@@H]4C=C[C@H]3C4)[C@@]1(Cl)C2(Cl)Cl |  | inactive
CN1C2CCC(C)(C)C1CC(OC(=O)C(O)(c1cccs1)c1cccs1)C2 (stereo not given) | 0.645% [at 42.5 µM] (inactive) | 
CN/C(=N\[N+](=O)[O-])NCc1cnc(Cl)s1 | 1.07% (inactive) | 
ClC1=C(Cl)[C@]2(Cl)[C@@H]3[C@H]4C[C@H]([C@@H]5O[C@H]45)[C@@H]3[C@@]1(Cl)C2(Cl)Cl | 2.35% (inactive) | 
CCCCCCCCCCCCCCn1cc[n+](C)c1 |  | 7.71 µM (active) and 1.7 µM (active)

SMILES | activity change, negative = cytotoxicity | Potency
O=S(=O)(O)F | -0.738% (inactive) | 
COP(=S)(NC(C)C)Oc1ccc(C)cc1[N+](=O)[O-] (stereo not given) | -1.62% (inactive) | 
c1ccc(Nc2ccc(Nc3ccccc3)cc2)cc1 | -9.85% (inactive) | 
CCCCN(CCCC)C(=S)[S-].CCCCN(CCCC)C(=S)[S-].[Ni+2] | -1.52% [at 42.5 µM] (inactive) | 
CC(Cc1ccc(O)cc1)NCC(O)c1cc(O)cc(O)c1 (stereo not given) | 2.37% [at 42.5 µM] (inactive) | 
O=C(CCCCl)c1ccc(F)cc1 | -0.309% [at 42.5 µM] (inactive) | 
CCCCN(CCCC)C(=S)S | -3.91% (inactive) | 
Clc1ccc(C(c2ccc(Cl)cc2)C(Cl)Cl)cc1 | -0.298% (inactive) | 
OCC(Br)CBr (stereo not given) | -1.41% (inactive) | 
O=Cc1ccccc1 | 0.153% (inactive) | 
CCC(C)c1cccc(C(C)CC)c1O (stereo not given) | -2.29% (inactive) | 
CCN(CC)CCc1c[nH]c2ccccc12 | -2.58% (inactive) | 
O=C(Cl)c1ccccc1F | -1.72% (inactive) | 
CNC(=O)O/N=C(\C)C(C)S(C)(=O)=O (stereo not given) | 0.548% [at 872 µM] (inactive) | 
CSSC | -9.04% (inactive) | 
CCc1cccc(C)c1N(C(=O)CCl)[C@@H](C)COC | -9.45% (inactive) | 
NC1CCC(CC2CCC(N)CC2)CC1 (stereo not given) |  | 60.1 µM (active)
CCC(C)Br (stereo not given) | -1.67% (inactive) | 
Brc1cccc(-c2ccccc2)c1 | 1.18% (inactive) | 
CCC1(CC)C(=O)N=C(O)NC1=O | -2.88% (inactive) | 
